LASV entry inh – blocks Lassa virus binding to or entry into cells; Lassa virus pseudotype entry inhibition, cell reporter; Potency, µM (titrated, usually from 37.9 µM), most hits filed as inhibitors; hit rate 1.2% among 300,000; calls by dose curve; tested in HEK293 cells; note: nearly all actives have a fitted effect of over 50% in size
MARV entry inh – inhibitors of Marburg virus binding or cell entry; Marburg virus pseudotyped entry inhibition, cell reporter; Potency, µM (highest dose often 37.8 µM), most hits filed as inhibitors; hit rate 1.8% among 300,000; AID 540276; calls by dose curve; tested in HEK293 cells
Vaccinia mCherry – vaccinia inhibition (mCherry reporter) | Vaccinia virus mCherry reporter infection, fluorescence | Potency, µM (series often up to 36.5 µM), usual class: inhibitors | hit rate 0.63% among 310,000; calls by dose curve; tested in A549 cells; note: nearly all actives have a fitted effect of over 35% in size
FMDV antiviral – foot and mouth disease virus antiviral activity. FMDV antiviral cell-based qHTS. Potency, µM (highest dose often 57.9 µM), usual class: inhibitors. hit rate 1.2% among 410,000. AID 1159524; calls by dose curve; tested in HEK293T cells; note: read-out not given here; nearly all actives have a fitted effect of over 45% in size
Vaccinia Venus – vaccinia inhibition (Venus reporter); Potency, µM (series often up to 36.5 µM), usual class: inhibitors; Vaccinia virus Venus reporter expression, fluorescence; hit rate 0.46% among 330,000; calls by dose curve; tested in A549 cells; note: nearly all actives have a fitted effect of over 30% in size
HCMV antiviral – inhibitors of human cytomegalovirus; activity change, negative = inhibition, % at 57.5 µM; hit rate 4.5% among 410,000; HFF cells, HCMV-luciferase reporter, 72 h; stronger effect = lower value; in the data active = activity change below about -60%; inconclusive = no clear call, values can overlap the other calls; inactive = above about -39%
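Human foreskin fibroblasts infected with luciferase-reporter HCMV at MOI 1 PFU/cell, compounds at two doses. Luciferase measured 72 h post infection; normalized to buffer-only basal and Salinomycin (10uM) controls.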
Numbers stand for hits; 0 = inactive; ? = inconclusive; - = not tested or not shown; [ ] = another dose, or the depositor's remark. Sampled rows, rich in hits. Any-hit rate of the full collection: about 6.5%.

SMILES | LASV entry inh | MARV entry inh | Vaccinia mCherry | FMDV antiviral | Vaccinia Venus | HCMV antiviral
O=C(Nc1ccc(S(=O)(=O)N2CCCC2)cc1)c1ccc(CN2CCOCC2)cc1 | ? | ? | 0 | 15.8µM | 0 | -81.4
COc1cccc(Cn2cc(C(=O)c3ccc(Cl)cc3)c(=O)c3ccccc32)c1 | ? | ? | 0 | 0 | 0 | 0
COc1ccc(/C=C/C(=O)c2ccc3c4c(cccc24)CC3)cc1OC | ? | ? | ? | 18µM | ? | ?
CCOc1ccc(CN2CCCC(C(=O)c3ccccc3OC)C2)cc1 (stereo unspecified) | ? | 8.9µM | ? | 0 | 0 | 0
Cc1ccc(C)c(NC(=O)CSc2c3c(nc4ccc(Cl)cc24)CCCC3)c1 | 0 | 0 | 0 | 0 | 0 | -74
COc1cc(OC)c(OC)cc1CN1CCCC(c2nc(C)ncc2-c2ccc(F)cc2)C1 (stereo unspecified) | - | - | 0 | 0 | 0 | -
COc1ccc(C(=O)Nc2ccc(N3CCCC3)cc2)cc1 | 0 | 0 | 0 | 0 | 0 | 0
Cc1cnc(C)c(-c2ccc(O)c(CN3CCN(C=O)CC3)c2)n1 | - | - | 0 | 0 | 0 | -
S=C(Nc1ccc(Br)cc1Cl)N1CCCC1 | 0 | 0 | 0 | 0 | 0 | 0
CCOCc1cc(=O)[nH]c(SC)n1 | - | - | 0 | 0 | 0 | -60
COc1ccc(CN2CCN(C(C)=O)CC2)cc1OC1CCN(C(=O)c2ccc3ccccc3n2)CC1 | - | - | 0 | 0 | 0 | -
COCC(=O)Oc1c(S(=O)(=O)c2ccc(C)cc2)c(C)nn1C(C)(C)C | 0 | 0 | 0 | 0 | 0 | -70.7
Cc1cc(C(C)(C)C)cc(CN2CCN(S(=O)(=O)c3cccs3)CC2)c1O | - | - | 0 | ? | 0 | -77
Cc1ccc(C)c(N2CCN(C(=O)C3CCN(S(=O)(=O)c4cccc5nsnc45)CC3)CC2)c1 | ? | ? | 0 | 22µM | ? | 0
Cc1ccc(NC(=S)N2CCC(c3nc4ccccc4s3)CC2)cc1C | ? | 0 | 0 | - | 0 | -90
Cc1sc2ncnc(-n3nnc4ccccc43)c2c1C | - | - | - | 0 | - | ?
Cn1c(-c2cccc(C(F)(F)F)c2)cc2cnc(Nc3ccc(F)cc3)cc21 | - | - | - | - | - | 0
CC(C)(C)NC(=O)NC(=O)COC(=O)c1cccc(NS(=O)(=O)c2ccc(F)c(F)c2)c1 | 10µM | ? | 0 | 0 | 0 | 0
O=C(c1ccc(S(=O)(=O)NCC2CCCO2)cc1)N1CCN(c2ccccc2F)CC1 (stereo unspecified) | - | - | - | 0 | - | 0
CSc1ccc(C(=O)C2CCCN(Cc3cccnc3)C2)cc1 (stereo unspecified) | 0 | 0 | 0 | ? | 0 | -62.0
c1ccc2c(Nc3ccc4c(c3)OCCO4)c3c(nc2c1)CCC3 | - | - | - | ? | - | -78.8
CC1(C)CC(=O)c2cc(C(=O)Nc3cccc4ccccc34)c(=O)[nH]c2C1 | - | - | 0 | - | 0 | -
N#Cc1ccc(C(=O)NCc2ccc3c(c2)CCN3C(=O)c2ccc(F)cc2)cc1 | ? | - | 0 | 0 | 0 | 0
COc1cccc(OC)c1CN1CCCC(C(=O)c2ccccc2SC)C1 (stereo unspecified) | ? | 6.3µM | 0 | 0 | 0 | ?
CSc1ccccc1NC(=O)CN1CCN(c2ccccn2)CC1 | - | - | - | 0 | - | -63
SMILES | LASV entry inh | MARV entry inh | Vaccinia mCherry | FMDV antiviral | Vaccinia Venus | HCMV antiviral
O=C(N[C@H]1CC[C@@]23CCCN2C(=O)CCC[C@H]3[C@H]1Cc1ccccc1)C1CCOC1 (stereo partly specified) | - | - | - | - | - | 0
Cc1ccc2nc(N3CCCCCC3)c(CN(CC3CCCO3)C(=O)c3cncs3)cc2c1 (stereo unspecified) | - | - | 0 | 0 | 0 | -
O=C(CCNS(=O)(=O)c1ccccc1)N1CCN(C(c2ccccc2)c2ccccc2)CC1 | - | - | - | - | - | 0
CN(C)c1cc(NC(=O)CN2CCCC2)c2ccccc2n1 | 0 | 10µM | 0 | 0 | 0 | 0
COc1ccc(NC(=O)NC2CCCc3ccccc32)c(OC)c1 (stereo unspecified) | 0 | 0 | 0 | 0 | 0 | 0
O=C1OC(c2ccc(O)cc2)(c2ccc(O)cc2)c2ccccc21 | ? | ? | 0 | 0 | ? | 0
O=C(Nc1ccccc1F)Nc1cc(S(=O)(=O)N2CCOCC2)ccc1N1CCCC1 | ? | 0 | 0 | 0 | 0 | 0
CSc1ccc(/C=N/Nc2nc(C)cc(C)n2)cc1 | 7.08µM | 0 | 0 | 0 | 0 | ?
Cc1ccc2c(c1)C(=O)C(=O)N2CCOc1ccccc1 | ? | ? | 0 | 0 | 0 | -73.3
CCCOc1ccc(C(=O)C(CN2CCOCC2)c2ccccc2)cc1 (stereo unspecified) | ? | 15.8µM | ? | 14.1µM | ? | -103.9
O=C(Nc1cc2c(cc1Cl)-c1ccc([N+](=O)[O-])cc1C2=NO)C(F)(F)F | 0 | 0 | 0 | 0 | 0 | -
CC(=O)N1CC(=O)N2[C@@H](CO)[C@H](c3ccc(Br)cc3)[C@@H]2C1 | - | - | - | - | - | 0
COc1cccc(Cn2c(SCC(=O)N3CCN(c4ccc(F)cc4)CC3)nc3ccccc32)c1 | - | 0 | 0 | 0 | ? | 0
CC(=O)c1c(C)[nH]c(C(=O)NC2CCSc3ccccc32)c1C (stereo unspecified) | ? | ? | 0 | 0 | 0 | ?
O=S(=O)(c1ccc(F)cc1)N(Cc1nc(-c2ccc(Cl)cc2)no1)C1CCCCC1 | 0 | 0 | 0 | 0 | 0 | 0
CC(C)c1nc(SCC(=O)Nc2nccs2)c2ccccc2n1 | 0 | 0 | 0 | 0 | 0 | ?
Nc1ccc(S(=O)(=O)Nc2nccc(/C=C/c3cccc(Br)c3)n2)cc1 | ? | ? | 0 | 0 | 0 | -73
CCOc1cc(Br)c(C=O)cc1OCC | 0 | 0 | 0 | 0 | 0 | -92
CC(C)(C(=O)O)c1ccc([C@@H](O)CCCN2CCC(C(O)(c3ccccc3)c3ccccc3)CC2)cc1 | - | 0 | - | - | - | -
CC(=O)Nc1ccc(S(=O)(=O)Nc2cccc(-c3ccc(N4CCC(C)CC4)nn3)c2)cc1 | 11.2µM | - | 0 | ? | 0 | 0
COc1ccc(NCc2nnc(SCC(=O)Nc3nc(-c4ccccc4)cs3)n2-c2ccccc2)cc1 | 0 | ? | 0 | 0 | 0 | -82
Cc1cc[n+](C(C)C(=O)c2ccc(Cl)cc2)cc1 (stereo unspecified) | 0 | ? | 0 | 0 | 0 | 0
Cc1cccc(Sc2ccc([N+](=O)[O-])cc2[N+](=O)[O-])n1 | 0 | 0 | 0 | ? | 0 | -72.1
CN(c1ncnc(N)c1[N+](=O)[O-])C1CCCCC1 | - | - | - | 0 | - | -94
COc1cccc(/C=C/C(=O)c2c(O)cc(C)oc2=O)c1O | 0 | ? | 0 | 20µM | 0 | -97.1
CCCOc1ccc(-c2cccc(NS(=O)(=O)c3ccc(CC)cc3)c2)nn1 | 0 | - | 0 | 0 | 0 | 0
C=CCN1C(=O)c2ccc(C(=O)N3CCC(C(N)=O)CC3)cc2C1=O | - | - | - | 0 | - | -86
CN(C)CCCN(C(=O)c1ccc2c(c1)CCCC2)c1nc2ccc(F)cc2s1 | 15.8µM | ? | ? | 0 | ? | 0
Cc1nc(N/N=C/c2ccc(O)cc2O)cc(N2CCOCC2)n1 | ? | 2.82µM | 1.12µM | 0 | ? | ?

From PubChem BioAssay
